Assay [1] has as its target T1, Mitogen-activated protein kinase kinase kinase 5 (Homo sapiens) (UniProt Q99683).
T1 sequence (whole entry): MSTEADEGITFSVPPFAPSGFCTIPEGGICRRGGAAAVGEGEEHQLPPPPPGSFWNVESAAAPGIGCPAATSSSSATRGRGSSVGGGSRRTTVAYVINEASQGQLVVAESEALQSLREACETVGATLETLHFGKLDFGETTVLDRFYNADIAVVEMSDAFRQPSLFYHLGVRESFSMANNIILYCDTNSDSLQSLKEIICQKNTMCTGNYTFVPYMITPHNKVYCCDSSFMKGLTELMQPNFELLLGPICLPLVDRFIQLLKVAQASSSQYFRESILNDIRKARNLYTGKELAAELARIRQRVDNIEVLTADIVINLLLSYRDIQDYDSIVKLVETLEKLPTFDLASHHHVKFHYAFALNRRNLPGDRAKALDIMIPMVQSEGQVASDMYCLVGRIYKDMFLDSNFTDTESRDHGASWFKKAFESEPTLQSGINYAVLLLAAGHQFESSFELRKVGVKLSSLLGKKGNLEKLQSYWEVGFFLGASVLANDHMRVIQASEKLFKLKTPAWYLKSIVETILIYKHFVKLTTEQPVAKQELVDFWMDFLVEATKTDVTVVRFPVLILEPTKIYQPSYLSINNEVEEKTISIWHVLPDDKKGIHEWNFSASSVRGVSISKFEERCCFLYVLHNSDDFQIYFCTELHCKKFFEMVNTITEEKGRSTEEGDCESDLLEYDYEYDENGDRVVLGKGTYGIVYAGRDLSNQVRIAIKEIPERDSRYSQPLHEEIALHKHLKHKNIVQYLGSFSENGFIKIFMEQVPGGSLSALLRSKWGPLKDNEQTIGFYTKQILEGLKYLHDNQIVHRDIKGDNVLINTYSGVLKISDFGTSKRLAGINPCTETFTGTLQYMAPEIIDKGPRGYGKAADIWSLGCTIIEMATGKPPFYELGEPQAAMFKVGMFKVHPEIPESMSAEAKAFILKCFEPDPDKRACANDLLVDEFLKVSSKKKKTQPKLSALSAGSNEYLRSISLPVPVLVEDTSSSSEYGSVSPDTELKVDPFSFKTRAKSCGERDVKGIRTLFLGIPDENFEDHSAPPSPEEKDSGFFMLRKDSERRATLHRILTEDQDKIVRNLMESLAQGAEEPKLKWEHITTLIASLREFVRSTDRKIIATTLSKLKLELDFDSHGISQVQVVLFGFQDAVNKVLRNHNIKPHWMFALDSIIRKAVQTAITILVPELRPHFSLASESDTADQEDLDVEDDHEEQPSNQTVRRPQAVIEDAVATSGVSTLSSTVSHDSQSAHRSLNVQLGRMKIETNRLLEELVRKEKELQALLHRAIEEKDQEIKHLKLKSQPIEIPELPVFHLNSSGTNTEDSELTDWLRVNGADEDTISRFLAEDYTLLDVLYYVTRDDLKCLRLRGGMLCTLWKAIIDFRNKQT
The note with it: at 10 µM.

Assay [2] deals with Tyrosine-protein kinase ABL2 (Homo sapiens) (UniProt P42684). The note with it: at 1 µM.
Assay [3] shares this target. The note with it: at 10 µM.
Assay [4] has as its target T2, Aurora kinase A (Homo sapiens) (UniProt O14965).
T2 sequence (whole entry): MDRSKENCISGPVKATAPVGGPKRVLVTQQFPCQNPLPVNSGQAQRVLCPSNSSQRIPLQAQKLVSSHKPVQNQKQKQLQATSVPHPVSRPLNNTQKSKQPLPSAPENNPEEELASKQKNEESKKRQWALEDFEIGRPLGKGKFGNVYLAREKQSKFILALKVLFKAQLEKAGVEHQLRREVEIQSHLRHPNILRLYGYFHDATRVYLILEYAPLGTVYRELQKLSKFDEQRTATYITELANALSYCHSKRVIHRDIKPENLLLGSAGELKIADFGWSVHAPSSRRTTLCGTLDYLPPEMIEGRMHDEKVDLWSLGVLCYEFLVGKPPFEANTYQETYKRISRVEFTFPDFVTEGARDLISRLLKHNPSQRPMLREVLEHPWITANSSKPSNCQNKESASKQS
The note with it: at 10 µM.

Assay [5] addresses T3, Aurora kinase C (Homo sapiens) (UniProt Q9UQB9).
T3 sequence (whole entry): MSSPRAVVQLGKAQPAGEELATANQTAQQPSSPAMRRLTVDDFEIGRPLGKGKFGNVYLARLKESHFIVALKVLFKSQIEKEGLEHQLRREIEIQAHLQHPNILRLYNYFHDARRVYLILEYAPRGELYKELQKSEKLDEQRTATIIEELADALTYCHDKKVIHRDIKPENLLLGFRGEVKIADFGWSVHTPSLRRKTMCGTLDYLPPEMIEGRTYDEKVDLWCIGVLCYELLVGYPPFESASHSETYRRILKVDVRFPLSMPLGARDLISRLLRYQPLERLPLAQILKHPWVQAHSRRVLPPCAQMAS
The note with it: at 10 µM.

In assay [6] the target is Tyrosine-protein kinase receptor UFO (Homo sapiens) (UniProt P30530). The note with it: at 10 µM.
Assay [7] has as its target Tyrosine-protein kinase Blk (Homo sapiens) (UniProt P51451). The note with it: at 10 µM.
In assay [8] the target is Tyrosine-protein kinase ABL1 (Homo sapiens) (UniProt P00519). The note with it: at 1 µM.
Assay [9] has the same target. The note with it: at 10 µM.
Assay [10] has as its target T2, Aurora kinase A (Homo sapiens). The note with it: at 1 µM.
The target of assay [11] is Aurora kinase B (Homo sapiens) (UniProt Q96GD4). The note with it: at 1 µM.
Assay [12] shares this target. The note with it: at 10 µM.
Assay [13] has as its target Protein-tyrosine kinase 6 (Homo sapiens) (UniProt Q13882). The note with it: at 1 µM.
The target is the same in assay [14]. The note with it: at 10 µM.
In assay [15] the target is Tyrosine-protein kinase Blk (Homo sapiens) (UniProt P51451). The note with it: at 1 µM.
Assay [16] has as its target T3, Aurora kinase C (Homo sapiens). The note with it: at 1 µM.
Assay [17] addresses Tyrosine-protein kinase receptor UFO (Homo sapiens) (UniProt P30530). The note with it: at 1 µM.
In assay [18] the target is Tyrosine-protein kinase BTK (Homo sapiens) (UniProt Q06187). The note with it: at 1 µM.
For assay [19] the target is unchanged. The note with it: at 10 µM.

Sequence of Tyrosine-protein kinase ABL2 (Homo sapiens) (P42684 whole entry): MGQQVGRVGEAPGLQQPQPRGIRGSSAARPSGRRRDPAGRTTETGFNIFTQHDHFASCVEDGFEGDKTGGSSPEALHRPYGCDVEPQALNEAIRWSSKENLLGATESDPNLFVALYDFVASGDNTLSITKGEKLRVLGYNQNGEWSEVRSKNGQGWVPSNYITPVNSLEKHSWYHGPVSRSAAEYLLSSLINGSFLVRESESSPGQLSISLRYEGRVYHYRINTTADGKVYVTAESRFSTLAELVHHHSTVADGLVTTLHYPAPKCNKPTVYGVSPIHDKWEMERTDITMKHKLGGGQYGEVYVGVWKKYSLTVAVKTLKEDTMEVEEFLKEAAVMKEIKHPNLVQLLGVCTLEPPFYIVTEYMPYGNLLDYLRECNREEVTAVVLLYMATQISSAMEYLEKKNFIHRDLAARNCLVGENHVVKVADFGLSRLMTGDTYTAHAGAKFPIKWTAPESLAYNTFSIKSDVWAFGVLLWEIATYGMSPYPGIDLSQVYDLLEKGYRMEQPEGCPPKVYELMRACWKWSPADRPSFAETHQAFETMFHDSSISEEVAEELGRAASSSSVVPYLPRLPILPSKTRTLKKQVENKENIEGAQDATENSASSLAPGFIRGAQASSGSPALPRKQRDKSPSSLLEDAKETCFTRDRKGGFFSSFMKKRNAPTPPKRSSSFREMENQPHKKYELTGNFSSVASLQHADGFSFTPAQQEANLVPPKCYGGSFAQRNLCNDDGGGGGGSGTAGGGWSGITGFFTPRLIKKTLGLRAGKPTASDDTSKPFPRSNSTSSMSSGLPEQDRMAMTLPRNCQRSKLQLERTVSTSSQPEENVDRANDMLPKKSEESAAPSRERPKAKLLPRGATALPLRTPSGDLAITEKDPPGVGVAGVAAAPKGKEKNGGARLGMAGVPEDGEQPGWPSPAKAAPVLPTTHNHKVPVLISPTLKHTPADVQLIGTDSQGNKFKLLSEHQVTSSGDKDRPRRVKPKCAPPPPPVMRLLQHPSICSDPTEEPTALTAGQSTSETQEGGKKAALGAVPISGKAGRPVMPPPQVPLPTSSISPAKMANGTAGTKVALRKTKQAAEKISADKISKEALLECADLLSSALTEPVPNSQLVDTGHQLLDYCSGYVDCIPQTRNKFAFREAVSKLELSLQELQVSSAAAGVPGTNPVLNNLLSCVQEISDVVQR
Sequence of Aurora kinase B (Homo sapiens) (Q96GD4 whole entry): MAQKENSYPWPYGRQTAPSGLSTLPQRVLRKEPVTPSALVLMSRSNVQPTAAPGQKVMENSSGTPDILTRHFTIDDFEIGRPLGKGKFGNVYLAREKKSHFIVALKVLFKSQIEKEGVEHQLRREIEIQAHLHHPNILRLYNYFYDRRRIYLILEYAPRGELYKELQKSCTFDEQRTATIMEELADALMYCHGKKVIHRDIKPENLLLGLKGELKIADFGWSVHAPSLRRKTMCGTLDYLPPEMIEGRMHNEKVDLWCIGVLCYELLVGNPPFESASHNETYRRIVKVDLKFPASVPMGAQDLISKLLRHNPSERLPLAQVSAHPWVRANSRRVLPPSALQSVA
Sequence of Tyrosine-protein kinase receptor UFO (Homo sapiens) (P30530 whole entry): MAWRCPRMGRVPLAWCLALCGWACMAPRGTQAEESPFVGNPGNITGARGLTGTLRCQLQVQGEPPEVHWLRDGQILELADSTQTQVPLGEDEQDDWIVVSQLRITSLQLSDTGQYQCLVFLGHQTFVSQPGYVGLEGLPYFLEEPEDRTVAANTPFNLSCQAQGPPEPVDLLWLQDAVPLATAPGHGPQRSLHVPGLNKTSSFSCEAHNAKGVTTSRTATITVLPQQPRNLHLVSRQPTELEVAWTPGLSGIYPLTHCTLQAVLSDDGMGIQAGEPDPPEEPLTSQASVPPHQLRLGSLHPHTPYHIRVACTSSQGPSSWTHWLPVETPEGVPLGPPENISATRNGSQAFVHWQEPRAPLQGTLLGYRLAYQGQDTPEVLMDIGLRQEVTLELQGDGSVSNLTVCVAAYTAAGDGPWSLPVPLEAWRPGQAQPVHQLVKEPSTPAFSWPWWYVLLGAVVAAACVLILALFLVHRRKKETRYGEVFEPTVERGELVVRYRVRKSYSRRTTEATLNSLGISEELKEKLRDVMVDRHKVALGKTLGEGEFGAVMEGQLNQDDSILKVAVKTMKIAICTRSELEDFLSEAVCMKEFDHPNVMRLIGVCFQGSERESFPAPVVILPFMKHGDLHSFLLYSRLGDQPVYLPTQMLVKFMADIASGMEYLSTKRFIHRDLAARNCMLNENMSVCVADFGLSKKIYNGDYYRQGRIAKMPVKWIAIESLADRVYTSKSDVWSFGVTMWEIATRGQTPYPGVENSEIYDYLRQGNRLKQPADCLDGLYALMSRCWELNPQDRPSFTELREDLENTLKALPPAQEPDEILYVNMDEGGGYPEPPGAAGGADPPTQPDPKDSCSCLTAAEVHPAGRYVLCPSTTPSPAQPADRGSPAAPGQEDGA
Sequence of Tyrosine-protein kinase BTK (Homo sapiens) (Q06187 whole entry): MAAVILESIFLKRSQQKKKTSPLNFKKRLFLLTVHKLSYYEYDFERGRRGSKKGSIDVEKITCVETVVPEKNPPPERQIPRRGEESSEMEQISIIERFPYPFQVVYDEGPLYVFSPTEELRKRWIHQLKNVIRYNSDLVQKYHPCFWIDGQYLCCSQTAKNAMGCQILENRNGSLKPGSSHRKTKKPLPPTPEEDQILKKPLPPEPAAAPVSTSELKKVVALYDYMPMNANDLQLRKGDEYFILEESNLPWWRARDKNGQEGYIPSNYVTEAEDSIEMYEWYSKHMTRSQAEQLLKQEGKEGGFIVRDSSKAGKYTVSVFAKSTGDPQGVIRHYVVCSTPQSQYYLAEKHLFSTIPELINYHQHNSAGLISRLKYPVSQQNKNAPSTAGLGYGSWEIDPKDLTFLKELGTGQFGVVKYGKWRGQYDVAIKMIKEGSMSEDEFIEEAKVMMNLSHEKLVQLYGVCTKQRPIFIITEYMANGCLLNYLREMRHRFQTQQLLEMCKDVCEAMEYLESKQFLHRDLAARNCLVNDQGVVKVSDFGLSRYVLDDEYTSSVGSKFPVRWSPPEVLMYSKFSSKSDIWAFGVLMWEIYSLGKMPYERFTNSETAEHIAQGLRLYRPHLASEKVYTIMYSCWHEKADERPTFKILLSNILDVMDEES
Sequence of Tyrosine-protein kinase Blk (Homo sapiens) (P51451 2-505 limits assumed): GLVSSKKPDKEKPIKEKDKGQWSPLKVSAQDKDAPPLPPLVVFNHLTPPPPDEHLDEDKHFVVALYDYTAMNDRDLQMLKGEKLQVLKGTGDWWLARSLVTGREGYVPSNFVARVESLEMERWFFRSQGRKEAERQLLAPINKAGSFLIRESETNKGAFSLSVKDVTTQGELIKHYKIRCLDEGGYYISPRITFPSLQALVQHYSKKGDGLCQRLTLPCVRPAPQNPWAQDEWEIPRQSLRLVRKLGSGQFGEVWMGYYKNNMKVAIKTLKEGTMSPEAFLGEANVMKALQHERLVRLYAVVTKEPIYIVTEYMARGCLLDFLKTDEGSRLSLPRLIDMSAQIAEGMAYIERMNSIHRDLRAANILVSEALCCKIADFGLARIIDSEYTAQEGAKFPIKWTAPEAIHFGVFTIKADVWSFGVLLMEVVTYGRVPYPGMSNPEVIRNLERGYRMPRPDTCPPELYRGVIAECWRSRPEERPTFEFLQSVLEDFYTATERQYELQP
Sequence of Tyrosine-protein kinase ABL1 (Homo sapiens) (P00519 whole entry): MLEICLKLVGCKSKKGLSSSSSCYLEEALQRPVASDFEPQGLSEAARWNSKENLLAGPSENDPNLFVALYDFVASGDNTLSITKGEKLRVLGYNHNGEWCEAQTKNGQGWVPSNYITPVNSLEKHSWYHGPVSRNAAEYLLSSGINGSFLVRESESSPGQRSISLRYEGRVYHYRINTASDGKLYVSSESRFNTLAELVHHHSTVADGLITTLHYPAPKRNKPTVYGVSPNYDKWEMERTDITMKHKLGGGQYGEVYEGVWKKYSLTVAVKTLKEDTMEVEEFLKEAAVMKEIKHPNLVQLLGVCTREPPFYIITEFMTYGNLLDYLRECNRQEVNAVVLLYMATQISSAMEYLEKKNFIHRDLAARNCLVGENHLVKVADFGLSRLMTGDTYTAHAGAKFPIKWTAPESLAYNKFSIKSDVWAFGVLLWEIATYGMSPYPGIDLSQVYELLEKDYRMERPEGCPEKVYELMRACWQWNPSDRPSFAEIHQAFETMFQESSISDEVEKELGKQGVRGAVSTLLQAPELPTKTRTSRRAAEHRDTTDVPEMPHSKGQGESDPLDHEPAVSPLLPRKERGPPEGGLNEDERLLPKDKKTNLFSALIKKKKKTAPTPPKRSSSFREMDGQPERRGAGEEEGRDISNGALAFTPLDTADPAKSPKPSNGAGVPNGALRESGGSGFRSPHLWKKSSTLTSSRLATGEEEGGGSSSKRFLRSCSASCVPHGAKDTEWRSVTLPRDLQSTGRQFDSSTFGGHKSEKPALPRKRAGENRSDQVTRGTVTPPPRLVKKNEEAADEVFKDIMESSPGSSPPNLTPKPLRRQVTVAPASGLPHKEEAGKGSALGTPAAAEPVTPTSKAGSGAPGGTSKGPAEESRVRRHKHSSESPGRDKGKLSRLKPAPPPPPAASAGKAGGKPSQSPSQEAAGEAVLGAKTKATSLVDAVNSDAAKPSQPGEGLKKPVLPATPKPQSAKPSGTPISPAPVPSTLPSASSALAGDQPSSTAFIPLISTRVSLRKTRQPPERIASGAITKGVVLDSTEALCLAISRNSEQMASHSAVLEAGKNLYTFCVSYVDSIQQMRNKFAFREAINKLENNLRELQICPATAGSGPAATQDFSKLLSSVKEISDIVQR

Consider `O=C1NC(=O)C(c2cn(CCCn3ccnc3)c3ccccc23)=C1Nc1ccccc1`, for which the residual activity in [1] turned out to be 76%; in [2] it was 111%; in [3], 60%; in assay [4] it was 72%; in assay [5], 67%; in [6], 66%. Besides, in assay [7], the residual activity was determined as 33%.

As for `COc1ccc2c(c1)c(C1=C(c3c[nH]c4ccccc34)C(=O)NC1=O)cn2CCCN(C)C`, the residual activity in assay [8] was determined as 107%; in assay [9], 114%; in assay [2], 113%; in assay [3], 74%; in assay [10] it was 100%; in assay [4], 97%. Besides, the residual activity in assay [11] was found to be 39%; in [12] it was 7%; in assay [5], 59%; in assay [6] it was 40%; in [13] it was 98%; in assay [14], 82%. Also, the residual activity stood at 57% in assay [15] and 7% in assay [7].

In the case of `N#Cc1c(NC(=O)c2cccc3ccccc23)sc2c1CCCC2`, the residual activity is 80% in assay [1]; 92% in assay [10]; 69% in assay [11]; 69% in assay [12]; 98% in [16]; 97% in assay [5]. Also, the results for the residual activity in [17], in assay [6] and in assay [7] were 96%, 79% and 97%, respectively.

Regarding `CN([C@@H](Cc1ccc(OS(=O)(=O)c2cccc3cnccc23)cc1)C(=O)N1CCN(c2ccccc2)CC1)S(=O)(=O)c1cccc2cnccc12`, the residual activity in assay [9] was found to be 86%; in [18] it was 100%; in assay [19], 86%; in assay [15] it was 98%; in [7], 81%.

For `O=C1NC(=O)C(c2cn(CCCO)c3ncccc23)=C1c1cnccn1`, the residual activity worked out at 78% in assay [1]; 78% in [10]; 81% in assay [4]; 14% in assay [11]; 9% in assay [12]; 97% in assay [16]. Further, the residual activity in [5] was determined as 88%; in [17], 61%; in assay [6] it was 59%; in assay [15] it was 78%; in [7], 69%.

Turning to `COc1ccc(COc2ccc(Cc3cnc(N)nc3N)cc2OC)cc1`, the residual activity in [9] was 117%; in assay [10], 108%; in [4], 111%; in assay [11] it was 110%; in assay [12], 76%; in assay [17], 80%. The residual activity amounted to 74% in assay [6] and 98% in [7].

On to `Oc1cccc(-c2nc(N3CCOCC3)c3oc4ncccc4c3n2)c1`, for which the residual activity in assay [12] was determined as 92%; in assay [6] it was 86%.

For `O=C1Nc2ccccc2/C1=C\c1c(Cl)[nH]c2ccccc12`, the residual activity turned out to be 70% in assay [1]; 59% in assay [12]; 58% in assay [6]; 54% in assay [14]; 80% in assay [19].

Regarding `CSc1nc(-c2ccc(F)cc2)c(-c2ccnc(NC(C)c3ccccc3)c2)[nH]1` (stereo not drawn), the residual activity amounted to 86% in assay [1]; 46% in [11]; 13% in [12]; 101% in assay [17]; 85% in assay [6]; 89% in [14]. Moreover, the residual activity in [18] is 90%; in assay [19], 91%; in assay [15], 98%; in assay [7], 63%.

As for `Nc1nccc(-c2c(-c3ccc(F)cc3)ncn2C2CCNCC2)n1`, the residual activity in assay [3] is 65%; in [12], 72%; in assay [5], 78%; in [14] it was 30%.

On to `O=c1cc(N2CCOCC2)oc2c(-c3ccccc3)cccc12`, for which the residual activity in assay [13] and in assay [14] was 101% in each case.

In the case of `Nc1nc(Nc2ccc(S(N)(=O)=O)cc2)nn1C(=O)c1c(F)cccc1F`, the residual activity in [1] came to 46%; in [2], 34%; in assay [3], 8%; in [16], 6%; in assay [5], 1%; in [17], 56%. Moreover, the residual activity in assay [6] amounted to 13%; in assay [13], 106%; in assay [14] it was 74%; in [15], 74%; in assay [7], 9%.

These data come from ChEMBL document CHEMBL2218924, “A broad activity screen in support of a chemogenomic map for kinase signalling research and drug discovery” (Biochem J, 2013).
